Compounds with a hit are over-represented: about 10% of the library has one in this group of screens.
GLS inh = inhibitors of human glutaminase (GLS); AID 624170; hit rate 0.21% among 410,000; GLS enzymatic activity, qHTS titration; O94925; Potency, µM (top dose mostly 45.5 µM), without a hit: at the top dose activity change, negative = inhibition, actives largely listed as inhibitors; also: % is scaled to controls: 0 for no effect and ±100 for the full control effect
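Human kidney-isoform GLS in 45 mM KH2PO4 pH 8.2, 0.02% Tween-20, with compound, started with 1mM L-Glutamine (added stock). Glutamate oxidase/HRP/Amplex red coupled fluorescence read at start and after 30 min at RT.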
JMJD2A Tudor = inhibitors of human JMJD2A Tudor domain; O75164; AlphaScreen JMJD2A-Tudor / H3K4me3 peptide binding; Potency, µM (top dose mostly 114 µM), inactives show top-dose activity change, negative = inhibition, usual class: inhibitors; hit rate 4.4% among 390,000; AID 504339; also: % is scaled to controls: 0 for no effect and ±100 for the full control effect; nearly all actives have a fitted effect of over 50% in size
G9a block = inhibitors of human histone lysine methyltransferase G9a | Q96KQ7 | hit rate 8.8% among 350,000 | Potency, µM (top dose mostly 102 µM), for the others: at the top dose activity, negative = inhibition, most hits filed as inhibitors | AID 504332 | G9a H3K9 monomethylation, AlphaScreen, 2 h; also: % is scaled to controls: 0 for no effect and ±100 for the full control effect; nearly all actives have a fitted effect of over 75% in size
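G9a (20 nM) was preincubated 15 min with compound, then reacted 2 h at room temperature with 500 nM biotin-H3K9 peptide and 20 µM SAM. Monomethyl-H3K9 detected by AlphaScreen using anti-H3K9me1 antibody.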
BAZ2B block = BAZ2B (human) inhibition. AlphaScreen BAZ2B-H3K14Ac peptide displacement. AID 504333. Potency, µM (top dose mostly 114 µM), for inactives: at the highest dose activity change, negative = inhibition, actives largely listed as inhibitors. hit rate 4.4% among 360,000. Q9UIF8; also: % is scaled to controls: 0 for no effect and ±100 for the full control effect; nearly all actives have a fitted effect of over 60% in size
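AlphaScreen displacement: compounds (up to 110uM) incubated 30 min at room temperature with a preformed 50 nM BAZ2B/50 nM biotinylated H3K14Ac peptide complex in PBS pH 7.4 with Tween-20. Donor and acceptor beads at 10 ug/mL final added, 20 min light-protected before reading.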
HP1b binding inh = HP1-beta chromodomain-methylated histone interaction inhibition; P83916; AlphaScreen HP1-beta / biotin-H3K9me3 peptide binding; Potency, µM (series often up to 114 µM), for the others: at the highest dose activity change, negative = inhibition, actives largely listed as inhibitors; hit rate 0.56% among 390,000; AID 540317; also: nearly all actives have a fitted effect of over 70% in size
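HP1-beta protein (50 nM final) preincubated 30 min at room temperature with biotinylated H3(1-18)K9me3 peptide (50 nM) in PBS pH 7.4, 0.01% Tween-20, then compound added for 30 min. AlphaScreen streptavidin donor/nickel chelate acceptor beads (10 ug/mL final), 30 min dark, luminescence read.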
An asterisk follows results filed as active; ? = inconclusive; . = no result shown; [ ] = dose if it differs, or a comment. Calls follow the shape of the dose curve; as a rule, active = well fitted curve in the direction sought with a large enough effect; inconclusive = small, poorly fitted or top-dose-only effect, or another doubt; inactive = no such curve, though single readings can be large; an effect the other way counts as inactive or inconclusive. Potency is read from the fitted curve at half-maximal effect.

SMILES	GLS inh	JMJD2A Tudor	G9a block	BAZ2B block	HP1b binding inh
O=C(C[n+]1cccc(C(=O)N/N=C/c2cccc([N+](=O)[O-])c2)c1)c1ccccc1	-5.2%	-32.4%	50.1µM*	-7.2%	21.0%
CC1(C(=O)Nc2ccccc2F)CCN1C(=O)Cc1ccc(-c2ccccc2)cc1 (configuration not stated)	6.3%	.	.	.	.
O=c1c(C=Nc2ccc(Cl)cc2)c[nH]n1-c1cccc(Cl)n1	0.4%	25.1µM*	-17.3%[12.7 µM]	-6.0%	18.3%
COc1ccc(OC)c(NC(=O)CN2C(=O)COc3ccc(S(=O)(=O)NC4CCCC4)cc32)c1	2.8%	-12.5%	6.3%[59 µM]	2.2%	21.3%
Cc1ccc(CNC(=O)CN2c3cccc4cccc(c34)S2(=O)=O)cc1	-2.6%	-22.2%	12.0%[59 µM]	3.9%	49.7%
Cc1ccc(S(=O)(=O)NC(CC(C)C)C(=O)N2CCN(C/C=C/c3ccccc3)CC2)cc1 (configuration not stated)	-8.9%	-15.4%	-20.9%[12.7 µM]	-30.4%	21.5%
CCOC(=O)C1CCCN(Cc2ccccc2OCC)C1 (configuration not stated)	9.2%	5.62µM*	?	?	?
OC(COc1ccc(Cl)cc1)CN1CCC(Cc2ccccc2)CC1 (configuration not stated)	0.6%	-17.9%	28.2µM*	-18.5%	54.0%
COc1cc(/C=N/Nc2ccccc2[N+](=O)[O-])cc(OC)c1O	?	-24.7%	7.08µM*	?	-10.2%
COc1cc(OC)c(OC)cc1CN1CCSCC1	-22.2%	3.16µM*	?	79.4µM*	?
CCc1ccccc1N(CC(=O)O)S(C)(=O)=O	1.6%	-32.5%	7.3%[59 µM]	?	15.8%
COc1ccc(OC)c(C(c2nnnn2CC2CCCO2)N2CCN(C3CCCC3)CC2)c1 (configuration not stated)	9.7%	-17.1%	?	?	13.3%
CCc1ccc(C(=O)c2cn(CC(=O)Nc3ccc(C)c(C)c3)c3ccccc3c2=O)cc1	-1.0%	-13.9%	-29.9%[59 µM]	?	37.9%
Cc1ccc(C2=CC(c3ccccc3F)n3c(nc4ccccc43)N2)cc1C (configuration not stated)	-25.1%	13.5%	?	15.1%	79.4%
CCOc1cc(C(Nc2cc(C)ccn2)c2ccc3cccnc3c2O)ccc1OC (configuration not stated)	4.2%	17.8µM*	3.16µM*	10µM*	14.1µM*
Cn1c(CN2CCC(C(N)=O)CC2)c(C#N)c2ccccc21	17.5%	0.0%[57.1 µM]	-18.6%[59 µM]	1.8%	-6.0%
CCCN(CC(=O)Nc1ccccc1OC)C(=O)c1cc2ccccc2o1	1.5%	-18.0%	-23.7%	-17.3%	10.5%
O=C(NCCN1C(=O)S/C(=C\c2cccnc2)C1=O)c1cc(S(=O)(=O)N2CCOCC2)ccc1F	14.7%	?	39.8µM*	-5.9%	39.8%
CCN(CCCNC(=O)CN1N=C(c2ccccc2)CCC1=O)c1cccc(C)c1	3.3%	?	14.1µM*	?	?
Cc1cc(Cl)ccc1NC(=O)C1CCN(c2nnc(-n3c(C)ccc3C)s2)CC1	4.0%	-12.4%	10.9%[59 µM]	-2.7%	19.8%
O=C1c2ccccc2C(=O)N1C1C(=O)N2CCSC12C(=O)OCc1ccccc1 (configuration not stated)	4.6%	-2.1%	.	.	22.1%
Cn1c(N)c(C(=O)COC(=O)c2ccccn2)c(=O)n(C)c1=O	0.0%	79.4µM*	20µM*	79.4µM*	1.9%
CCc1ccccc1NC(=O)Cn1nnc(-c2nc(-c3ccncc3)no2)c1N	-4.8%	-1.0%	7.08µM*	-13.2%	30.9%
Cc1ccc(-c2cccc(CN3CCN(C(C)C)C(CCO)C3)c2)o1 (configuration not stated)	8.1%	-24.1%	44.7µM*	-31.6%	19.9%
COc1ccc(OCC(=O)OCC(=O)Nc2ccc3[nH]c(=O)[nH]c3c2)cc1	0.5%	-11.5%	8.91µM*	-4.1%	19.0%
SMILES	GLS inh	JMJD2A Tudor	G9a block	BAZ2B block	HP1b binding inh
COCCOCC(O)CN1CCN(c2ccccc2)CC1 (configuration not stated)	39.0%	12.6µM*	?	50.1µM*	-25.6%
COc1cc(NC(=O)c2ccc3c(SCC(=O)O)c4c(nc3c2)CCC4)cc(OC)c1OC	-3.9%	-16.9%	.	89.1µM*	30.1%
Cn1c(Sc2ccc(C(=O)O)cc2[N+](=O)[O-])nnc1-c1ccccc1	-10.3%	28.2µM*	0.8%[59 µM]	-12.7%	-2.0%
CCn1cc(C(=O)N2CCN(c3ccc(OC)cc3)CC2)c(=O)c2cc(S(=O)(=O)N3CCCCC3)ccc21	24.0%	-29.9%	50.1µM*	?	-6.8%
O=c1oc2ccccc2nc1/C=C(O)/C=C\c1ccccc1	17.1%	-20.7%	56.2µM*	?	24.3%
Cc1ccccc1-c1nnc(CN2CCC(C)CC2)o1	0.6%	-7.0%	-13.5%	-15.9%	24.2%
Cc1nc2ccccc2n1CCc1nc2c3ccccc3nc(SCc3ccc(C#N)cc3)n2n1	-7.2%	-7.0%	7.4%[59 µM]	-1.6%	38.2%
CC(/C=C/c1ccco1)=N/NC(=O)OC(C)(C)C	10.0%	-8.3%	70.8µM*	-4.9%	23.1%
Cc1ccc(S(=O)(=O)N(C)CCN(C)S(=O)(=O)c2ccc(C)cc2)cc1	4.0%	-2.1%	.	.	22.2%
Cc1ccc(NC(=O)Cn2cc(S(=O)(=O)N3CCC(C)CC3)c3ccccc3c2=O)c(Br)c1	4.1%	-8.6%	4.8%[59 µM]	0.1%	18.2%
O=C(Cc1cccs1)N1CCN(c2ccc([N+](=O)[O-])cc2)CC1	-1.2%	-27.8%	?	56.2µM*	5.0%
COc1cc(OC)c(C2Nc3ccccc3-c3nnc(SCc4ccccc4)nc3O2)cc1OC (configuration not stated)	1.8%	-7.6%	-31.0%[59 µM]	-4.4%	14.0%
Cc1ccc(C(=O)N2CCN(c3ccc(NC(=O)COc4ccccc4C)cc3)CC2)cc1	-9.2%	?	39.8µM*	35.5µM*	-17.2%
O=C(NCCc1ccc(Cl)cc1)c1cnc2sc(N3CCOCC3)nn2c1=O	-0.6%	-12.7%	-5.6%[59 µM]	-2.7%	7.6%
COc1ccc(/C(C)=N/NC(=O)CNC(=O)/C=C\c2ccccc2OC)c(OC)c1	2.2%	16.3%	1.7%	-38.6%	57.9%
COc1ccc(C(=O)NC(=S)NNC(=O)COc2ccccc2)cc1	45.2%	-31.3%	.	13.1%	?
S=c1[nH]nc(SCc2ccccc2)c2[nH]cnc12	7.08µM*	-31.0%	.	.	-32.3%
Cc1sc(NC(=O)CCCC(=O)O)c(C(N)=O)c1-c1ccccc1	3.0%	-22.9%	25.1µM*	0.0%	-33.1%
C#CCOCCOCCOCCNc1nc(N2CCN(C(=O)[C@H](CCCCN)n3cc(C(N)CO)nn3)CC2)nc(N2CCN(C(=O)[C@H](CCC(=O)O)n3cc(C(N)[C@H](C)CC)nn3)CC2)n1 (some centres not stated)	.	.	?	39.8µM*	.
COc1ccc(CN(Cc2ccco2)C(=O)COc2ccccc2OC)cc1	-6.4%	-34.0%	-4.8%[59 µM]	-18.9%	3.3%
CCc1nc2ccc(C(=O)NCC3CCCCC3)cn2c1N(C)Cc1nccs1	18.2%	.	.	.	.
CCOc1ccc(S(=O)(=O)Nc2cc(Sc3ncn[nH]3)c3oc(=O)sc3c2)cc1	.	.	31.6µM*	?	.
